For 25 molecules, relative cell viability results are on record in the supplement of paper PMC9588786.

± gives the standard deviation of the averaged measurements.
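Further: viability read as CCK-8 absorbance at 450 nm in cells co-exposed to the GPX4 inhibitor RSL3, relative to a 0.01% DMSO vehicle control.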

The assay has as its system HT-1080. The assay can be described thus: relative cell viability with RSL3 co-treatment (fraction of control); higher = stronger protection from RSL3-induced ferroptosis (higher viability). The following applies: 10 µM.
For the molecule `Nc1cc(C(F)(F)F)c(-c2cc(N3CCOCC3)nc(N3CCOCC3)n2)cn1` [Buparlisib (BKM120, NVP-BKM120)], the relative cell viability was found to be 0.643 ± 0.031.
In the case of `CNS(=O)(=O)C[C@H]1CC[C@H](N(C)c2[nH]cnc3nccc2-3)CC1` [Oclacitinib], the relative cell viability came out at 0.927 ± 0.075.
Under `CC(C)(C)c1ccc(S(=O)(=O)/C=C/C#N)cc1` stands 0.707 ± 0.015; under `OCCn1cc(-c2ccc3c(c2)CC/C3=N\O)c(-c2ccncc2)n1`, 0.687 ± 0.13.
With `O=C(NC(NC(=S)Nc1ccc(F)c([N+](=O)[O-])c1)C(Cl)(Cl)Cl)C(c1ccccc1)c1ccccc1` (stereo not given), the relative cell viability was 0.62 ± 0.095.
For `CC(C)N(CCC(=O)c1ccc2ccccc2c1)Cc1ccccc1` the value was 0.863 ± 0.12; for `CCN(CC)CCNC(=O)c1c(C)[nH]c(/C=C2\C(=O)Nc3ccc(F)cc32)c1C` [Sunitinib Malate], 0.543 ± 0.099.
On to `CCc1cncnc1N1CCN(Cc2nc3ccc(C(F)(F)F)cc3[nH]2)CC1`, for which the relative cell viability came to 0.653 ± 0.083.
Under `O=C(Cc1ccc(-c2ccc(OCCN3CCOCC3)cc2)cn1)NCc1ccccc1` stands 0.627 ± 0.16; under `Oc1cc(O)cc(/C=C/c2ccc(O)c(O)c2)c1` [Piceatannol], 0.717 ± 0.04; under `CN1CCN(c2nc(C3=C(c4c[nH]c5ccccc45)C(=O)NC3=O)c3ccccc3n2)CC1` [Sotrastaurin], 0.903 ± 0.042.
For `O=C(O)CCC(=O)Nc1ccc(Br)cn1` [Bikinin] the value was 0.723 ± 0.14; for `Cc1cc([C@@H](C)Nc2ccccc2C(=O)O)c2nc(N3CCOCC3)cc(=O)n2c1`, 0.593 ± 0.18; for `CNC(=O)c1cc(Oc2ccc(NC(=O)Nc3cc(C(C)(C)C)nn3-c3ccc4ncccc4c3)c(F)c2)ccn1` [Rebastinib (DCC-2036)], 0.3 ± 0.085.
As for `CC(C)CC(=O)Nc1n[nH]c2c1CN(C(=O)C1CCN(C)CC1)C2(C)C`, the relative cell viability was 0.78 ± 0.069.
As to `CC(C)[C@H](CO)Nc1nc(Nc2cccc(Cl)c2)c2ncn(C(C)C)c2n1` [Purvalanol A], the relative cell viability stood at 0.65 ± 0.09.
Under `Cn1c(=O)c(F)c(Nc2ccc(I)cc2F)c2c(=O)n(C[C@@H](O)CO)cnc21` stands 0.71 ± 0.017.
Under `Cn1sc(=O)n(Cc2ccccc2)c1=O` stands 0.887 ± 0.11.
For `O=C1NC(=O)/C(=C/c2ccc(-c3ccc(F)cc3O)o2)S1` the value was 0.75 ± 0.052.
For `CN(C)S(=O)(=O)c1ccc2c(c1)/C(=C/c1cc3c([nH]1)CCCC3)C(=O)N2`, the relative cell viability stood at 0.727 ± 0.081.
For `C[C@@H]1COC(Nc2ccc3ncnc(Nc4ccc(OCc5nccs5)c(Cl)c4)c3c2)=N1` [Varlitinib] the value was 0.597 ± 0.1.
Take `CS(=O)(=O)c1cccc(CNc2nc(Nc3ccc4c(c3)CCC(=O)N4)ncc2C(F)(F)F)c1`: the relative cell viability was 0.91 ± 0.085.
Under `CNC(=O)c1ccc(C)c(-n2c(C)cc(OCc3ccc(F)cc3F)c(Br)c2=O)c1` stands 0.747 ± 0.067.
For `C[C@H](Nc1ncnc2nc[nH]c12)c1cc2cccc(Cl)c2c(=O)n1-c1ccccc1` [Duvelisib (IPI-145, INK1197)] the value was 0.717 ± 0.025.
For `Cc1cc(C(=O)NOCCO)c(Nc2ccc(I)cc2F)n(C)c1=O` the value was 0.793 ± 0.16.
